From PubChem BioAssay (NCATS) come the findings set out here.

Records with an inconclusive call do not appear. A number with no mark means an inactive call. Active and inactive are the calls of the source. Calls come from the whole dose curve; as a rule, active = well fitted curve in the direction sought with a large enough effect; inconclusive = small, poorly fitted or top-dose-only effect, or another doubt; inactive = no such curve, though single readings can be large; an effect the other way counts as inactive or inconclusive.
Note: nearly all actives have a fitted effect of over 35% in size.
Potency is the fitted concentration of half-maximal effect.

The nature of one experiment: Quantitative highthroughput screen to assess conditional lethalithy of P12 Ichikawa cells grown in RPMI1640 with untreated serum (RPMI+s) (AID 1963881).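 For viability: 100% = DMSO wells and 0% = empty wells without cells.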 The settings on record: ATP luminescence, 48 h; Potency: viability; series mostly up to 45.8 µM; viability: at the top concentration. Put shortly:
(§1)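 Each medium arm—HPLM with 10% dialyzed FBS, or RPMI1640 with 5 mM glucose and 10% untreated or dialyzed FBS—was screened against an 11-point, 3-fold compound titration for 48 h at 37 °C, with CellTiter-Glo luminescence as endpoint.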
On to `CC(=CCCC1=CCC(C2=CC(=O)OC2O)OC1O)CCC1=C(C)CCCC1(C)C` (configuration not stated), for which the viability – broadly, a read-out of living cells in per cent, often relative to untreated cells – is 94.4%.

As for `CC(C)(C)[C@]1(O)C[C@@H]2OC(=O)C[C@@]23C(=O)O[C@@H]2OC(=O)[C@H](O)C213` (some centres not stated), the “viability” value is 102%.

With `CCOC(=O)c1cncn1[C@H](C)c1ccccc1`, the “viability” value was 107%.

For the molecule `C[C@@H]1[C@@H](C(=O)C[C@H]2O[C@@H]3O[C@]4(C)CC[C@@H]5[C@H](C)CC[C@@H]([C@H]2C)[C@@]35OO4)O[C@@H]2O[C@]3(C)CC[C@H]4[C@H](C)CC[C@@H]1[C@@]24OO3`, the Potency is 23.5 µM (active).

As to `C[C@]12CC[C@@H]3[C@@H](CCC4=CC(=O)CC[C@@H]43)[C@@H]1CC[C@@H]2OC(=O)CCc1ccccc1`, the “viability” value was 105%.

On to `C[C@@H]1CC[C@H]2[C@@H](C)C(=O)O[C@@H]3O[C@@]4(C)CC[C@H]1[C@]32OO4`, for which the “viability” value was 96.6%.

For `C[C@H]([C@H](O)CCC(C)(C)O)[C@H]1CC[C@@]2(O)C3=CC(=O)[C@@H]4C[C@@H](O)[C@@H](O)C[C@]4(C)[C@@H]3CC[C@]12C`, the “viability” value was 104%.

In the case of `c1cc2c(cc1[C@H]1OC[C@H]3[C@H]1CO[C@H]3c1ccc3c(c1)OCO3)OCO2`, the “viability” value was 103%.

On to `COc1cccc2c1[C@]13CCN(CC4CC4)[C@H](C2)[C@]1(OC)CCC(=O)C3`, for which the “viability” value is 98.3%.

`Cc1nc(-c2ccc(-c3ccc(C(=O)N4CCc5cc6c(cc54)C4(CCN(C)CC4)CO6)cc3)c(C)c2)no1`: the “viability” value is 94.9%.

Take `CC[C@H]1C=CC=CC[C@@H](C)[C@H](O)[C@@](C)(O)C(=O)[C@@H](C)[C@H](O)[C@@H](C)C(=O)[C@@H](C)[C@H](O)[C@@H](C)C=CC(=O)O[C@@H]2[C@@H](C)[C@H](CC1)O[C@]1(CC[C@H](C)[C@H](C[C@@H](C)O)O1)[C@H]2C`: the Potency was 16.6 µM (active).

In the case of `CC(O)=C(C#N)C(=O)Nc1cc(Br)ccc1Br`, the “viability” value was 95.3%.

As to `C=C[C@@H]1CN2CCC1C[C@@H]2[C@@H](O)c1ccnc2ccccc12` (some centres not stated), the “viability” value is 80%.

Consider `CSCC[C@@H](NC(=O)[C@@H](Cc1ccccc1)NC(=O)CNC(=O)CNC(=O)[C@@H](N)Cc1ccc(O)cc1)C(=O)O`, for which the “viability” value is 99%.

Regarding `CC(C)N[C@@H]1CCn2c(=O)[nH]c3cccc(c32)[C@@H]1O`, the “viability” value is 99.6%.

`COc1ccc2c(c1)CN(C)CC2c1ccc(Cl)c(Cl)c1` (configuration not stated): the “viability” value is 78.2%.

For `CCOC(=O)c1c(C(C#N)=CN)c2ccc(Cl)c(Cl)c2n1C`, the “viability” value is 99%.

With `COc1ccc2c(c[n+](C)c3c4cc5c(cc4ccc23)OCO5)c1OC`, the Potency is 11.8 µM (active).

As to `C[C@](O)(CS(=O)(=O)c1ccc(F)cc1)C(=O)Nc1ccc(C#N)c(C(F)(F)F)c1`, the “viability” value is 88.7%.

The nature of another experiment: Quantitative highthroughput screen to assess conditional lethalithy of SEM cells grown in Human Plasma-Like Medium with dialyzed fetal bovine serum (HPLM+ds) (AID 1963882). The note with it: SEM B-ALL cells in HPLM+ds, CellTiter-Glo viability, 48 h; series mostly up to 45.8 µM; viability: at the top concentration. Put shortly:
as §1
For orientation: Cellular ATP, detected with luciferase, serves as a proxy for viable cell number.
On to `CC(=CCCC1=CCC(C2=CC(=O)OC2O)OC1O)CCC1=C(C)CCCC1(C)C` (configuration not stated), for which the “viability” value is 97.7%.

For `CCOC(=O)c1cncn1[C@H](C)c1ccccc1`, the “viability” value was 95.1%.

Regarding `C[C@@H]1[C@@H](C(=O)C[C@H]2O[C@@H]3O[C@]4(C)CC[C@@H]5[C@H](C)CC[C@@H]([C@H]2C)[C@@]35OO4)O[C@@H]2O[C@]3(C)CC[C@H]4[C@H](C)CC[C@@H]1[C@@]24OO3`, the Potency is 26.4 µM (active).

Turning to `C1=C2CCCN[C@H]2[C@@H]2C[C@H]1[C@@H]1CCCCN1C2`, the “viability” value is 97.3%.

For `c1cc2c(cc1[C@H]1OC[C@H]3[C@H]1CO[C@H]3c1ccc3c(c1)OCO3)OCO2`, the “viability” value is 70.8%.

For `Cc1ccccc1-n1c(Cn2cnc3c(N)ncnc32)nc2cccc(C)c2c1=O`, the Potency is 0.296 µM (active).

For the molecule `COc1cccc2c1[C@]13CCN(CC4CC4)[C@H](C2)[C@]1(OC)CCC(=O)C3`, the “viability” value was 101%.

For the molecule `Cc1nc(-c2ccc(-c3ccc(C(=O)N4CCc5cc6c(cc54)C4(CCN(C)CC4)CO6)cc3)c(C)c2)no1`, the “viability” value was 105%.

Consider `CC[C@H]1C=CC=CC[C@@H](C)[C@H](O)[C@@](C)(O)C(=O)[C@@H](C)[C@H](O)[C@@H](C)C(=O)[C@@H](C)[C@H](O)[C@@H](C)C=CC(=O)O[C@@H]2[C@@H](C)[C@H](CC1)O[C@]1(CC[C@H](C)[C@H](C[C@@H](C)O)O1)[C@H]2C`, for which the Potency is 5.9 µM (active).

In the case of `C=C[C@@H]1CN2CCC1C[C@@H]2[C@@H](O)c1ccnc2ccccc12` (some centres not stated), the “viability” value is 91.8%.

For `C[C@@]12OC(=O)[C@]1([C@@H](O)[C@@H]1C=CCCC1)NC(=O)[C@H]2CCCl`, the Potency was 0.0526 µM (active).

`CC(=O)OCC1=C(C(=O)O)N2C(=O)[C@@H](N)[C@@H]2SC1`: the “viability” value was 80.5%.

On to `COc1ccc2c(c1)[C@]13CCCCC1C(C2)N(C)CC3` (some centres not stated), for which the “viability” value is 118%.

`C[C@@H]1O[C@@H](O[C@@H]2C=C3CC[C@@H]4[C@@H](CC[C@]5(C)[C@H](c6ccc(=O)oc6)CC[C@@]45O)[C@@]3(C)CC2)[C@H](O)[C@H](O)[C@H]1O`: the Potency was 0.0235 µM (active).

Regarding `C[C@]12CCC(=O)C(O)=C1CC[C@@H]1[C@H]3CCC(=O)[C@@]3(C)CC[C@@H]12`, the “viability” value is 97.3%.

Take `CC(C)N[C@@H]1CCn2c(=O)[nH]c3cccc(c32)[C@@H]1O`: the “viability” value is 100%.

Take `CCN1C[C@]2(OC(=O)c3ccccc3NC(C)=O)CC[C@H](OC)[C@@]34[C@H]5CC6[C@@H](OC)C[C@](O)(C(C[C@@H]23)[C@@H]14)[C@@]5(O)[C@@H]6OC`: the “viability” value is 85.7%.

`CC[C@@H]1[C@@H](C)O[C@@](O)([C@@H](C)[C@H](O)[C@H](C)[C@H]2OC(=O)C=CC=C[C@@H](C)[C@@H]([C@@H](C)[C@@H](O)[C@H](C)[C@@]3(O)C[C@H](O[C@H]4C[C@H](O)[C@H](O)[C@H](C)O4)[C@H](CC)[C@@H](C)O3)OC(=O)C=CC=C[C@@H]2C)C[C@H]1O[C@H]1C[C@H](O)[C@H](O)[C@H](C)O1`: the Potency was 2.35 µM (active).
